Screens: PubChem BioAssay, National Center for Advancing Translational Sciences (NCATS)
The list is not random: actives were taken first. Their share in the collection is about 6%.
D3 antag: blocks the human D3 dopamine receptor | P35462 | D3R cells, DiscoveRx beta-arrestin luminescence, antagonist mode; stronger effect = lower value | max response, negative = inhibition, % | 360,000 compounds, 2.5% hits | AID 652054; in the data active = max response below about -50%; inconclusive = no clear call, values can overlap the other calls; note: % is set by controls: 0 for no effect and ±100 for the full control effect
Target sequence (P35462 whole entry, looked up): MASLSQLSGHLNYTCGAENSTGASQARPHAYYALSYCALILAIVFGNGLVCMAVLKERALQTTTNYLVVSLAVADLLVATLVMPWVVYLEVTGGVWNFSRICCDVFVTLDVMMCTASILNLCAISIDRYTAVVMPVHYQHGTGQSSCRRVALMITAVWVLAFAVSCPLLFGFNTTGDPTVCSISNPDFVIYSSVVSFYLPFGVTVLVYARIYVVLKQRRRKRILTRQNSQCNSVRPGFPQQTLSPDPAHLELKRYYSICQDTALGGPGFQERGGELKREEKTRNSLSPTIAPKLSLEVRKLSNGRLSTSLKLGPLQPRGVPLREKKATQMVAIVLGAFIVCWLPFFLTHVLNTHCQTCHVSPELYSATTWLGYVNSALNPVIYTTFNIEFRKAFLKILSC
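Cells plated overnight at 1500 cells/well, then exposed to library compounds with dopamine controls for 90 minutes at 37 degrees C. DiscoveRx reagent added for 30–60 minutes at room temperature; luminescence read, quantitative HTS format.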
D1 ag: human D1 receptor agonism. P21728. HEK293 T-REx D1 cells, calcium flux, agonist mode. activation, % at 2 µM. 360,000 compounds, 1% hits. AID 504660; in the data active = activation above about 30%; note: 0% is about no effect
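Agonism was scored from calcium flux recorded over 180 s (1 read/s) after pintool compound addition, following a 10-cycle baseline. Cells were inducible force-coupled HEK293 TREx D1, plated overnight at 30 C and loaded with no-wash calcium dye.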
D1 antagonist: blocks dopamine activation of the human D1 receptor. 360,000 compounds, 3.2% hits. P21728. HEK293 TREx D1 cells, calcium flux, dopamine EC80; stronger effect = lower value. AID 504652. activity change, negative = inhibition, % at 10 µM; in the data active = activity change below about -30%; note: % is set by controls: 0 for no effect and ±100 for the full control effect
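Inducible Hek293 Trex D1 cells (tetracycline, overnight, 30 C). Calcium dye 30–90 min RT. Antagonist mode: EC80 dopamine added after 180 s compound read.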
D1 potentiator: enhances dopamine response at the human D1 receptor; HEK293 TREx D1 cells, calcium flux, dopamine EC20 potentiation; 360,000 compounds, 0.036% hits; potentiation, % at 10 µM; P21728; in the data active = potentiation above about 30%; note: 0% is about no effect
D3 ag: agonists of human D3 dopamine receptor; max activation, %; D3R DiscoveRx beta-arrestin cells, luminescence, 90 min; 410,000 compounds, 0.58% hits; P35462; AID 652048; in the data active = max activation above about 30%; note: 0% is about no effect
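Agonist-mode cell screen: cells plated at 1500/well and incubated overnight at 37 °C, then exposed to library compounds for 90 min at 37 °C. Detection reagent was added for 30–60 min at room temperature, and luminescence was read.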
* marks the source's active call; other numbers are inactive results; ? = inconclusive; . = not tested or not shown; ! = a repeat was not active.

SMILES	D3 antag	D1 ag	D1 antagonist	D1 potentiator	D3 ag
CSCCC(NS(=O)(=O)c1ccc2c(c1)oc(=O)n2C)C(=O)Nc1ccc(Cl)cc1 (configuration not stated)	.	-2	-8	-2	-5
O=C(CSCc1ccccc1Cl)Nc1ccc2c(c1)OCCO2	-16	1	-36*	2	5
COc1cccc(N2CCN(C(=O)c3cc(C)oc3C)CC2)c1	-13	1	-43*	-1	-8
CCCCCCCCCCCCCCCCSCC(COC)COP(=O)([O-])OCC[N+](C)(C)C (configuration not stated)	.	.	.	.	5
Cc1ccc(-n2ccnc(NCCc3ccc(S(N)(=O)=O)cc3)c2=O)c(C)c1	.	0	2	2	7
Cc1ccc(CCNC(=O)c2cc3ccccn3n2)cc1	.	2	-15	1	3
CCOC(=O)N1CCN(Cc2nc3cc(NC(=O)c4ccc([N+](=O)[O-])cc4)ccc3n2C(C)C)CC1	.	0	-10	-1	-1
c1ccc(C2CNCCc3ccccc32)cc1 (configuration not stated)	-15	15	-42*	-19	-5
COc1ccc(CC(=O)OCC(=O)N2CCN(S(=O)(=O)c3ccc(C)cc3C)CC2)cc1	16	5	-90*	-6	3
COC(=O)C1=C(N)Oc2cc(C)n(CC3CCCO3)c(=O)c2C1c1ccc(Cl)c(Cl)c1 (configuration not stated)	-18	5	-6	1	-12
CCOC(=O)c1c(S(=O)(=O)NCC(=O)N2CCN(c3ccccc3OC)CC2)c(C)n(C)c1C	7	0	-32*!	3	9
Cc1cc([N+](=O)[O-])nn1CCCC(=O)Nc1ccc(Cl)cc1Cl	-2	0	-39*	-7	0
CCN(CC)c1ccc2cc(S(=O)(=O)c3ccc(C)cc3)c(=O)oc2c1	1	120*	-3	2	4
COC(=O)CC1C(=O)NCCN1C(=S)Nc1ccc(F)cc1 (configuration not stated)	6	2	-37*	-5	8
CN(C)S(=O)(=O)c1ccc(Cl)c(NC(=O)CN2CCc3ccccc3C2)c1	2	1	-19	2	74*
COc1ccc(OC)c(-c2cc(C(=O)Nc3cc(C)on3)no2)c1	?	1	-12	2	-24
Cc1c(Cl)cccc1NC(=O)CCS(=O)(=O)c1cccc2nsnc12	.	0	-25	-1	-12
Clc1cc(Br)ccc1OCCOCCN1CCOCC1	-82*	2	-6	-4	-16
C#CCOCCOCCOCCNc1nc(N2CCN(C(=O)Cn3cc(CCO)nn3)CC2)nc(N2CCN(C(=O)[C@H]([C@@H](C)CC)n3cc(CCCN=C(N)N)nn3)CC2)n1	-3	.	.	.	53*
COc1ccccc1NC(=O)Nc1cc(NC(=O)Nc2ccccc2OC)c(C)nc1C	2	1	-93*	-8	-1
CC(C)(C)NC(=O)C(OC(=O)c1ccco1)c1ccccc1F (configuration not stated)	18	-1	-38*	-3	1
Cc1ccccc1OCC(=O)Nc1ccc(-c2nc3cc(Cl)cc(Cl)c3o2)cc1	.	1	-9	-3	7
COc1ccc(Cn2c(CCC(=O)NCc3ccc(Cl)cc3)nc3cccnc32)cc1	.	22	4	1	3
O=C(CN1CCN(c2ccccc2F)CC1)Nc1ccccc1F	-58*	3	-4	-4	-13
COc1cnc(-c2ccccn2)nc1Sc1cccc(Cl)c1	-71*	2	30	3	-5
SMILES	D3 antag	D1 ag	D1 antagonist	D1 potentiator	D3 ag
CCc1cccc(OCCCCN(CC)CC)c1	-73*	4	7	0	-25
N#CCC(=O)N1CC2(CC(c3cccc(NC(=O)COc4ccc(Cl)cc4)c3)=NO2)C[C@@H]1C(N)=O (some centres not stated)	-18	2	-41*	1	1
CCOc1ccc(N2C(=O)C3CCCN3C2=O)cc1 (configuration not stated)	18	0	-17	8	5
COc1ccccc1N1CCN(C(=O)c2cc(-c3ccc(F)cc3)on2)CC1	-2	3	2	1	2
COc1ccccc1CN(Cc1ccco1)c1cnc(S(C)(=O)=O)nc1C(=O)Nc1cc(C)ccc1C	.	1	-2	1	-1
CCN(CC)CC(O)COc1ccccc1C(=O)CCc1ccccc1 (configuration not stated)	-21	15	-29	-5	-26
Cc1sc2ncnc(N3CCC(C(=O)Nc4cc(Cl)ccc4Cl)CC3)c2c1C	32	1	4	13	42*
